Laboratory results taken from the supplement of paper PMC8728848.
About 410 targets per protein were measured; listed, in parts, are those with the strongest signals and a random draw of the rest.

Assays:
Assay in all cases: glycan array binding signal (z-score within array); higher = stronger binding
Settings in all cases: glycan notation: IUPAC condensed, linker removed
[1] = target: Gal3S6S(b1-4)GlcNAc6S
Outline: (§1)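 The Consortium for Functional Glycomics database supplied 3228 glycan arrays, of which those lacking an available protein sequence were dropped. The binding signal, a within-array Z-score, was averaged across arrays of the same protein sequence and across linkers. Negative scores can be read as non-binding.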

[2] = target: GalNAc(b1-3)Gal(a1-4)Gal(b1-4)GlcNAc
Outline: as §1

[3] = target: GlcNAc(a1-4)Gal(b1-4)GalNAc
Outline: as §1

[4] = target: GlcNAc(b1-2)Man(a1-3)[GlcNAc(b1-4)][GlcNAc(b1-2)Man(a1-6)]Man(b1-4)GlcNAc(b1-4)[Fuc(a1-6)]GlcNAc
Outline: as §1

[5] = target: GlcNAc(b1-3)Gal(b1-4)GlcNAc(b1-3)Gal(b1-4)GlcNAc(b1-2)Man(a1-3)[GlcNAc(b1-3)Gal(b1-4)GlcNAc(b1-3)Gal(b1-4)GlcNAc(b1-2)Man(a1-6)]Man(b1-4)GlcNAc(b1-4)GlcNAc
Outline: as §1

[6] = target: GlcNAc6S(b1-3)Gal(b1-4)GlcNAc
Outline: as §1

[7] = target: Man(a1-2)Man(a1-3)Man
Outline: as §1

[8] = target: Man(a1-2)Man(a1-3)[Man(a1-6)]Man(a1-6)[Man(a1-2)Man(a1-3)]Man(b1-4)GlcNAc(b1-4)GlcNAc
Outline: as §1

[9] = target: Man(a1-3)[Man(a1-6)]Man(b1-4)GlcNAc(b1-4)GlcNAc
Outline: as §1

[10] = target: Neu5Ac(a2-3)Gal(b1-3)GalNAc
Outline: as §1

[11] = target: Neu5Ac(a2-3)Gal(b1-3)GalNAc(b1-4)[Neu5Ac(a2-8)Neu5Ac(a2-3)]Gal(b1-4)Glc
Outline: as §1

[12] = target: Neu5Ac(a2-3)Gal(b1-3)GlcNAc(b1-3)GalNAc
Outline: as §1

[13] = target: Neu5Ac(a2-3)Gal(b1-4)GlcNAc(b1-3)Gal(b1-4)GlcNAc(b1-3)Gal(b1-4)GlcNAc
Outline: as §1

[14] = target: Neu5Ac(a2-3)Gal(b1-4)GlcNAc(b1-3)Gal(b1-4)GlcNAc(b1-3)Gal(b1-4)GlcNAc(b1-2)Man(a1-3)[Neu5Ac(a2-3)Gal(b1-4)GlcNAc(b1-3)Gal(b1-4)GlcNAc(b1-3)Gal(b1-4)GlcNAc(b1-2)Man(a1-6)]GalNAc
Outline: as §1

[15] = target: Neu5Ac(a2-3)Gal(b1-4)[Fuc(a1-3)]GlcNAc(b1-2)Man
Outline: as §1

[16] = target: Neu5Ac(a2-3)[GalNAc(b1-4)]Gal(b1-4)Glc
Outline: as §1

[17] = target: Neu5Ac(a2-6)Gal(b1-4)GlcNAc(b1-2)Man(a1-3)[Man(a1-6)]Man(b1-4)GlcNAc(b1-4)GlcNAc
Outline: as §1

[18] = target: Neu5Ac(a2-6)Gal(b1-4)GlcNAc(b1-2)[Neu5Ac(a2-6)Gal(b1-4)GlcNAc(b1-4)]Man(a1-3)[GlcNAc(b1-4)][Neu5Ac(a2-6)Gal(b1-4)GlcNAc(b1-4)Man(a1-6)]Man(b1-4)GlcNAc(b1-4)GlcNAc
Outline: as §1

[19] = target: Neu5Ac(a2-6)Gal(b1-4)GlcNAc(b1-3)Gal(b1-4)GlcNAc(b1-2)Man(a1-3)[Neu5Ac(a2-6)Gal(b1-4)GlcNAc(b1-3)Gal(b1-4)GlcNAc(b1-2)Man(a1-6)]GalNAc
Outline: as §1

[20] = target: Neu5Ac(a2-6)Gal(b1-4)GlcNAc(b1-3)[Neu5Ac(a2-6)Gal(b1-4)GlcNAc(b1-6)]GalNAc
Outline: as §1

[21] = target: Neu5Ac(a2-6)Gal(b1-4)GlcNAc(b1-6)[Gal(b1-3)]GalNAc
Outline: as §1

[22] = target: Neu5Ac(a2-6)GalNAc(b1-4)GlcNAc
Outline: as §1

[23] = target: Neu5Ac(a2-8)Neu5Ac(a2-3)[Gal(b1-3)GalNAc(b1-4)]Gal(b1-4)Glc
Outline: as §1

[24] = target: Neu5Ac(a2-8)Neu5Gc(a2-3)Gal(b1-4)GlcNAc
Outline: as §1

[25] = target: Fuc(a1-2)Gal6S(b1-4)GlcNAc
Outline: as §1

[26] = target: Fuc(a1-2)[Gal(a1-3)]Gal(b1-4)GlcNAc(b1-2)Man(a1-3)[Fuc(a1-2)[Gal(a1-3)]Gal(b1-4)GlcNAc(b1-2)Man(a1-6)]Man(b1-4)GlcNAc(b1-4)GlcNAc
Outline: as §1

[27] = target: Fuc(a1-2)[GalNAc(a1-3)]Gal(b1-4)Glc
Outline: as §1

[28] = target: Fuc(a1-3)[Gal(b1-4)]GlcNAc(b1-4)Gal(b1-4)[Fuc(a1-3)]GlcNAc
Outline: as §1

[29] = target: Gal(a1-3)Gal(b1-3)GlcNAc(b1-2)Man(a1-3)[Gal(a1-3)Gal(b1-3)GlcNAc(b1-2)Man(a1-6)]Man(b1-4)GlcNAc(b1-4)GlcNAc
Outline: as §1

[30] = target: Gal(b1-3)Gal
Outline: as §1

[31] = target: Gal(b1-3)Gal(b1-4)GlcNAc(b1-2)Man(a1-3)[Gal(b1-3)Gal(b1-4)GlcNAc(b1-2)Man(a1-6)]Man(b1-4)GlcNAc(b1-4)GlcNAc
Outline: as §1

[32] = target: Gal(b1-3)[Fuc(a1-4)]GlcNAc(b1-2)Man(a1-3)[Gal(b1-3)[Fuc(a1-4)]GlcNAc(b1-2)Man(a1-6)]Man(b1-4)GlcNAc(b1-4)GlcNAc
Outline: as §1

[33] = target: Gal(b1-4)GalNAc(a1-3)[Fuc(a1-2)]Gal(b1-4)GlcNAc
Outline: as §1

[34] = target: Gal(b1-4)GlcNAc(b1-2)Man(a1-3)Man(b1-4)GlcNAc(b1-4)GlcNAc
Outline: as §1

[35] = target: Gal3S(b1-3)GalNAc
Outline: as §1

[36] = target: Gal3S(b1-4)GlcNAc6S
Outline: as §1

[37] = target: Gal3S6S(b1-4)GlcNAc
Outline: as §1

[38] = target: GlcNAc(b1-2)Gal(b1-3)GalNAc
Outline: as §1

[39] = target: GlcNAc(b1-2)Man(a1-3)[GlcNAc(b1-2)Man(a1-6)]Man(b1-4)GlcNAc(b1-4)GlcNAc
Outline: as §1

[40] = target: GlcNAc(b1-2)Man(a1-3)[GlcNAc(b1-2)Man(a1-6)]Man(b1-4)GlcNAc(b1-4)[Fuc(a1-6)]GlcNAc
Outline: as §1

[41] = target: GlcNAc(b1-3)Gal(b1-3)GalNAc
Outline: as §1

[42] = target: GlcNAc(b1-3)[GlcNAc(b1-4)][GlcNAc(b1-6)]GlcNAc
Outline: as §1

[43] = target: GlcNAc(b1-3)[GlcNAc(b1-6)]Gal(b1-4)GlcNAc
Outline: as §1

[44] = target: GlcNAc(b1-6)GalNAc
Outline: as §1

[45] = target: Kdn(a2-3)Gal(b1-3)GalNAc
Outline: as §1

[46] = target: Neu5Ac(a2-3)Gal(b1-3)GalNAc(b1-3)Gal(a1-4)Gal(b1-4)Glc
Outline: as §1

[47] = target: Neu5Ac(a2-3)Gal(b1-3)[Fuc(a1-4)]GlcNAc
Outline: as §1

[48] = target: Neu5Ac(a2-3)Gal(b1-4)GlcNAc6S
Outline: as §1

[49] = target: Neu5Ac(a2-3)Gal(b1-4)[Fuc(a1-3)]GlcNAc(b1-3)GalNAc
Outline: as §1

[50] = target: Neu5Ac(a2-3)Gal(b1-4)[Fuc(a1-3)]GlcNAc(b1-6)[Neu5Ac(a2-3)Gal(b1-3)]GalNAc
Outline: as §1

[51] = target: Neu5Ac(a2-6)Gal(b1-4)GlcNAc(b1-3)Gal(b1-4)GlcNAc
Outline: as §1

[52] = target: Neu5Ac(a2-6)GlcNAc(b1-4)GlcNAc(b1-4)GlcNAc
Outline: as §1

[53] = target: Neu5Ac(a2-8)Neu5Ac
Outline: as §1

[54] = target: Neu5Gc(a2-3)Gal(b1-3)[Fuc(a1-4)]GlcNAc
Outline: as §1

B1: PX14367A-bth-493-35-493 (Bacteroides thetaiotaomicron) (protein)
chain: VSSDQVAVAGNAERLFNGAWYNLFEYGTTYANIGYRALQCQDDMMASDVVSRPKYGFNSSYQFNDVAIPSDGRTSFAWYLIYKTIDNCNTAISIKGDSEELRQAQGQALALRAFCYLHLVQHYQFTYLKDKDAPCVPIYTEPTTSGTKPKGKSTVAQVYQQIFDDLNLAQDYLTNYVRKGDGQKFKPNTDVVNGLMARAYLLTGQWGEAAKAAEAARKGYSLMTTTAEYEGFNNISNKEWIWGSPQTLSQSDASYNFYYLDATYVGAYSSFMADPHLMDTFVKGDIRLPLFQWMREGYLGYKKFHMRSDDTADLVLMRSAEMYLIEAEAKVRDGVALDQAVAPLNTLRTARGVGNYDVTGKTKEQVIDEILMERRRELWGEGFGITDVLRNQKAVERMALSEDMQKTEVDCWQEGGSFAKRNPLGHWFLNFPDGKAFSANSSYYLYAIPEKEINANPNL
glycan array binding signal (z-score) [1]: 0.726 | glycan array binding signal (z-score) [2]: 4.2 | glycan array binding signal (z-score) [3]: -0.551 | glycan array binding signal (z-score) [4]: -0.396 | glycan array binding signal (z-score) [5]: 1.06 | glycan array binding signal (z-score) [6]: -0.213 | glycan array binding signal (z-score) [7]: 0.44 | glycan array binding signal (z-score) [8]: -0.608 | glycan array binding signal (z-score) [9]: 0.166 | glycan array binding signal (z-score) [10]: -0.407 | glycan array binding signal (z-score) [11]: -0.448 | glycan array binding signal (z-score) [12]: -0.042 | glycan array binding signal (z-score) [13]: -0.083 | glycan array binding signal (z-score) [14]: 1.29 | glycan array binding signal (z-score) [15]: -0.443 | glycan array binding signal (z-score) [16]: -0.325 | glycan array binding signal (z-score) [17]: 0.504 | glycan array binding signal (z-score) [18]: -0.361 | glycan array binding signal (z-score) [19]: 6.47 | glycan array binding signal (z-score) [20]: -0.601 | glycan array binding signal (z-score) [21]: 0.377 | glycan array binding signal (z-score) [22]: -0.719 | glycan array binding signal (z-score) [23]: -0.3 | glycan array binding signal (z-score) [24]: 11.1

B2: CREG (Mus musculus), O88668 (protein)
chain: MAARAPELARSLLAALLAPALVALLVSPASGRGGRDHGDWDVDRRLPPLPPREDGPRVARFVTHVSDWGSLATISTIKEVRGWPFADIISISDGPPGEGTGEPYMYLSPLQQAVSDLQENPEATLTMSLAQTVYCRNHGFDPQSPLCVHIMMSGTVTKVNKTEEDYARDSLFVRHPEMKHWPSSHNWFFAKLKISRIWVLDYFGGPKVVTPEEYFNVTLQ
glycan array binding signal (z-score) [25]: -0.138 | glycan array binding signal (z-score) [26]: 2.76 | glycan array binding signal (z-score) [27]: 0.375 | glycan array binding signal (z-score) [28]: 2.95 | glycan array binding signal (z-score) [29]: 3.49 | glycan array binding signal (z-score) [30]: 0.033 | glycan array binding signal (z-score) [31]: 0.416 | glycan array binding signal (z-score) [32]: 6.79 | glycan array binding signal (z-score) [33]: 0.494 | glycan array binding signal (z-score) [34]: -0.442 | glycan array binding signal (z-score) [35]: 0.036 | glycan array binding signal (z-score) [36]: 0.604 | glycan array binding signal (z-score) [37]: 1.52 | glycan array binding signal (z-score) [1]: 2.03 | glycan array binding signal (z-score) [38]: -0.651 | glycan array binding signal (z-score) [39]: 0.15 | glycan array binding signal (z-score) [40]: 3.8 | glycan array binding signal (z-score) [41]: 3.22 | glycan array binding signal (z-score) [42]: 2.23 | glycan array binding signal (z-score) [43]: -0.627 | glycan array binding signal (z-score) [44]: -0.035 | glycan array binding signal (z-score) [45]: 0.66 | glycan array binding signal (z-score) [46]: -0.096 | glycan array binding signal (z-score) [47]: -0.737 | glycan array binding signal (z-score) [48]: 1.38 | glycan array binding signal (z-score) [49]: 3.4 | glycan array binding signal (z-score) [50]: 4.66 | glycan array binding signal (z-score) [51]: 0.227 | glycan array binding signal (z-score) [52]: 0.386 | glycan array binding signal (z-score) [53]: -0.211 | glycan array binding signal (z-score) [54]: -0.132
